Source: PubChem (University of Kansas High Throughput Screening Laboratory)
mHTT CaM bind: mutant huntingtin-calmodulin interaction inhibitors – biochemical, AlphaScreen, primary screen; P42858; AlphaScreen His-mHTT/GST-CaM binding, luminescence; inhibition, % at 15 µM; hit rate 3.6% among 190,000; AID 1671202, 2021;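 note: 0% = both proteins with DMSO and 100% = one protein alone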
Pf apPOL inh: Pf-apPOL inhibitors, biochemical, fluorescence. Plasmodium falciparum apicoplast DNA polymerase (apPOL). Recombinant Pf-apPOL, molecular beacon fluorescence, 1.5 h. inhibition, % at 10 µM. hit rate 0.25% among 210,000
Starred values were filed as active, the others as inactive; . = not tested or not shown. Compounds with a hit are over-represented: about 3.5% of the library has one in this group of screens. Cut-off read from the data, not from the text of the source: active = inhibition above about 50%; inactive = the rest.

SMILES | mHTT CaM bind | Pf apPOL inh
Clc1nc(NCCN2CCOCC2)nc(NCc2ccccc2)n1 | -6 | -1
Cc1ccc(NS(=O)(=O)c2ccc(Cl)cc2)cc1 | -22 | 5
Cc1cc(C)nc(N2CCN(c3ncnc4sc5c(c34)CC(C)CC5)CC2)n1 (centres undefined) | -1 | -2
COc1cc(OC)c(C=Nc2ccc(O)cc2)cc1Br | 64* | 3
O=C1NN(c2ccccc2)C(=O)C2C(c3ccccc3)C=CC(c3ccccc3)C12 (centres undefined) | 24 | 2
Cc1ccnc(NS(=O)(=O)c2ccc(Cl)cc2)c1 | -1 | 0
Cc1cccc(N(C)C(=O)CN(C)S(=O)(=O)c2ccc3[nH]c4c(c3c2)CCCC4)c1 | 62* | -4
CN1C(=O)C(=O)C(=C(O)c2ccccc2)C1c1ccccc1F (centres undefined) | -1 | -9
COC(=O)c1ccc(NCc2cccs2)cc1 | -11 | -3
c1cc(Nc2ncnc3sc4c(c23)CCC4)ccn1 | 4 | 4
O=C(c1ccc(C#CC2(O)CCCCC2)cc1)N1CCN(c2ccc([N+](=O)[O-])cc2)CC1 | 56* | -1
O=C1c2cccnc2-c2[nH]c(=O)ccc21 | -1 | .
COCCNC(=O)C1CCCc2c1[nH]c1ccccc21 (centres undefined) | 12 | 2
Cc1ccc(-c2ccc([C@H]3[C@@H]4C=CCC[C@@]4(C)C(=O)N3Cc3ccccc3)c(F)c2)cc1 | 13 | 0
COC(=O)c1ccc(OCC2c3cc(OC)c(OC)cc3CCN2C(=O)C2CC2)cc1 (centres undefined) | 30 | -7
Cc1cccc(S(=O)(=O)N2CCC(c3nc(C(=O)N4CCOCC4)c(C)o3)CC2)c1 | 2 | 6
Cn1c(=O)c2c3c(sc2n2c(SCc4ccccc4)nnc12)CCC3 | 1 | 6
Cc1cccc(CC(=O)N2CC3CC2CC3NC(=O)c2cccs2)c1 (centres undefined) | -3 | 0
O=C(Nc1ccc(F)cc1)N1CCn2cccc2C1Cc1ccccc1 (centres undefined) | 69* | -8
COc1cccc(C2CC(c3ccc(I)cc3)Nc3ncnn32)c1OC (centres undefined) | 34 | -4
CCCC(=O)NC(c1ccccc1Cl)c1ccc2cccnc2c1O (centres undefined) | 100* | 0
COc1ccc(-c2nccc(C3CCCN(C(=O)c4ccccc4C)C3)n2)cc1 (centres undefined) | 3 | 0
O=C(Nc1nccs1)C1CCN(C(=O)c2cc(-c3ccco3)on2)CC1 | 0 | 2
CC1(C)Nc2ccc(C(c3ccccc3)(c3ccccc3)c3ccccc3)cc2-c2c1ssc2=S | 4 | .
Clc1ccc(-c2nnc(-c3cccc(Br)c3)o2)cc1 | -6 | -2
SMILES | mHTT CaM bind | Pf apPOL inh
CC(=O)N(C1=C(N2CCOCC2)C(=O)c2ccccc2C1=O)c1ccc(Cl)c(Cl)c1 | 96* | -8
COc1ccc(N2CCN(CC(O)COc3ccccc3C(C)(C)C)CC2)cc1 (centres undefined) | 71* | 2
COc1cccc2cc(C(=O)NCC(c3ccco3)N3CCOCC3)oc12 (centres undefined) | -4 | -3
CCOC(=O)CC(=O)CSc1ccc2nnc(-c3ccccn3)n2n1 | 83* | 2
CC1=NN(c2ccccc2)C(=O)/C1=C/c1ccc(N(C)C)c(Br)c1 | 65* | 3
COCCNC(=O)c1cccnc1SCC(=O)Nc1ccccc1C(F)(F)F | 2 | -5
CC1CCN(C(=O)C2c3ccccc3CCN2CC(=O)Nc2ccc(Cl)cc2F)CC1 (centres undefined) | 68* | -3
COc1ccc(-c2[nH]nc3c2C(c2cc(Cl)c(O)c(OC)c2)C(C#N)=C(N)O3)cc1 (centres undefined) | 32 | 3
COc1cc(OC)c(CNc2ccc3c(c2)OCO3)cc1Br | 100* | -7
O=c1[nH]c2ccc(S(=O)(=O)NCc3ccco3)cc2s1 | -1 | 2
COc1ccc(-c2ccc([C@H]3[C@@H]4C=CCC[C@@]4(C)C(=O)N3Cc3ccccc3)c(F)c2)cc1 | 17 | -3
CN(C)/C=C1\C(=O)N(c2nc3ccccc3s2)N=C1C(F)(F)F | -6 | -13
Cc1csc(=Nc2ccccc2)n1CC(O)c1ccc([N+](=O)[O-])cc1 (centres undefined) | 83* | 3
COc1ccc(C(CCN2CCOCC2)c2c(O)cc(OC)cc2OC)cc1 (centres undefined) | 6 | -8
